Measured values: the antibiotic and cytotoxicity screens of Wong et al. (2023)
In all, about 39,000 compounds went through this assay and about 3,300 (8.5%) were called active. For the sample, actives were picked, then their nearest neighbours and some compounds at random.

What follows are compounds tested on HepG2 (assay: cytotoxicity call (relative viability < 0.9)). Details: 10 µM.

SMILES	cytotoxicity call
CC(C)N(CCOc1c(Br)cc(/C=C/C(=O)NCCCOc2c(Br)cc(CCN(C)C)cc2Br)cc1Br)C(C)C	active
C[C@H](CO)N1C[C@H](C)[C@H](CN(C)Cc2ccc(-c3ccccc3)cc2)Oc2ccc(NC(=O)Nc3ccc(C(F)(F)F)cc3)cc2CC1=O	active
C[C@H]1CCCCO[C@H](CN(C)C(=O)c2ccccc2)[C@@H](C)CN([C@@H](C)CO)C(=O)c2cc(NS(=O)(=O)c3ccc(Cl)cc3)ccc2O1	inactive
C[C@H]1CN([C@@H](C)CO)C(=O)Cc2cc(NC(=O)Nc3cccc4ccccc34)ccc2O[C@@H]1CN(C)Cc1ccccc1	inactive
COC1C=CC23c4cc5c(cc4CN(CC2O)C3C1)OCO5 (stereo not drawn)	inactive
COc1cccc(NC(=O)N(C)C[C@@H]2Oc3ncc(C#Cc4cccnc4)cc3C(=O)N([C@@H](C)CO)C[C@H]2C)c1	inactive
COc1ccccc1CN(C)C[C@H]1OCc2ccccc2-c2c(n(C)c3ccccc23)C(=O)N([C@H](C)CO)C[C@@H]1C	active
C[C@@H]1CCCCO[C@@H](CN(C)CC2CCCCC2)[C@H](C)CN([C@H](C)CO)C(=O)c2cc(NS(=O)(=O)c3ccccc3)ccc2O1	inactive
CCOC(=O)[C@H](Cc1c[nH]c2ccccc12)NC(=O)Cn1cc(C(=O)NO)nn1	inactive
CCOP(=O)(CC(=O)O[C@H]1[C@@H]2OC(=O)[C@@H](Cc3ccc4ccccc4c3)C/C=C\C[C@H](Cc3ccc4ccccc4c3)C(=O)O[C@H]2[C@@H](OC)O[C@@H]1COC(=O)NCCCCCC(=O)NO)OCC	inactive
C[C@@H]1CN([C@@H](C)CO)S(=O)(=O)c2ccc(C3=CCCC3)cc2O[C@H]1CN(C)S(=O)(=O)c1ccc(F)cc1	inactive
C[C@@H]1CCCCO[C@@H](CN(C)C(=O)Cc2ccccc2)[C@H](C)CN([C@H](C)CO)C(=O)c2cc(NC(=O)NC3CCCCC3)ccc2O1	active
COc1ccc(S(=O)(=O)Nc2ccc3c(c2)C(=O)N([C@@H](C)CO)C[C@@H](C)[C@@H](CN(C)C(=O)Nc2ccc(C(F)(F)F)cc2)OCCCC[C@H](C)O3)cc1	inactive
C[C@@H]1CCCCO[C@H](CN(C)Cc2ccc(C(=O)O)cc2)[C@@H](C)CN([C@H](C)CO)C(=O)c2cc(NC(=O)Nc3ccccc3)ccc2O1	inactive
CN1CCN(C(=O)C[C@@H]2CC[C@@H]3[C@@H](COc4ccc(NC(=O)c5cscn5)cc4C(=O)N3C)O2)CC1	inactive
C=CCC[C@H](Cc1ccc(F)cc1)C(=O)OC[C@@H]1CCCN1C(=O)[C@H](CC=C)CC(=O)N(CCO)Cc1ccccc1	inactive
CO[C@@H]1CN(C)C(=O)c2cc(NC(=O)NC3CCCCC3)ccc2OC[C@H](C)N(CCc2ccccc2)C[C@@H]1C	inactive
Cc1ccc(S(=O)(=O)Nc2ccc3c(c2)C(=O)N([C@H](C)CO)C[C@H](C)[C@H](CN(C)C(=O)c2ccccc2)OCCCC[C@@H](C)O3)cc1	inactive
